Screens: PubChem BioAssay, National Center for Advancing Translational Sciences (NCATS)
Hits are enriched below; roughly 10% of the tested compounds scored in any of these assays.
ALDH1A1 inh: ALDH1A1 (human) enzyme inhibition; hit rate 7.3% among 220,000; Purified ALDH1A1, NADH fluorescence, propionaldehyde substrate; Potency, µM (titrated, usually from 75.3 µM), without a hit: at the highest dose activity, negative = inhibition, hits mostly inhibitors; P00352; active = well fitted inhibition curve with a large enough effect, not every such curve was filed as active; inconclusive = small, poorly fitted or top-dose-only effect, or another doubt; inactive = no such curve, though single readings can be large or run the other way;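 also: potency is read from the fitted curve at half-maximal effect; plate controls were no enzyme wells and a reference inhibitor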
HPGD inh: blocks human HPGD enzyme activity. P15428. purified HPGD, NADH fluorescence kinetic, PGE2 substrate. Potency, µM, inactives show top-dose activity change, negative = inhibition, actives largely listed as inhibitors. hit rate 4.3% among 150,000; active = well fitted inhibition curve with a large enough effect, not every such curve was filed as active; inconclusive = small, poorly fitted or top-dose-only effect, or another doubt; inactive = no such curve, though single readings can be large or run the other way; also: potency is read from the fitted curve at half-maximal effect
Target sequence (P15428 whole entry, looked up): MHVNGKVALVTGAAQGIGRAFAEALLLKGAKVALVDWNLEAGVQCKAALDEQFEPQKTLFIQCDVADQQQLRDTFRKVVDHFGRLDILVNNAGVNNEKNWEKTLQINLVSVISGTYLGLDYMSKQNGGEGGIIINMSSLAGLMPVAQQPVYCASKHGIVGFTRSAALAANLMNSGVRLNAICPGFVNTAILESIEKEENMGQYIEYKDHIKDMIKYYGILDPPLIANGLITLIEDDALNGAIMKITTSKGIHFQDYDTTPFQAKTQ
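NADH formation kinetics: reaction with 30 uM PGE2 and 1 mM NAD+ (final), 20 nM enzyme, Tris-HCl pH 8 with Tween 20, after 15 min compound preincubation at room temperature. Fluorescence change, last versus first of five reads.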
GLA spleen mod: alpha-galactosidase A (human) modulation | hit rate 0.008% among 240,000 | Potency, µM (titrated, usually from 80 µM), for inactives: at the top dose activity change, negative = inhibition, most hits filed as inhibitors | AID 2107 | P06280 | human spleen homogenate, 4MU-alpha-Gal fluorescence, 40 min;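 also: potency is read from the fitted curve at half-maximal effect; 0% = enzyme with vehicle and -100% = no enzyme basal signal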
Target sequence (P06280 32-429 limits assumed): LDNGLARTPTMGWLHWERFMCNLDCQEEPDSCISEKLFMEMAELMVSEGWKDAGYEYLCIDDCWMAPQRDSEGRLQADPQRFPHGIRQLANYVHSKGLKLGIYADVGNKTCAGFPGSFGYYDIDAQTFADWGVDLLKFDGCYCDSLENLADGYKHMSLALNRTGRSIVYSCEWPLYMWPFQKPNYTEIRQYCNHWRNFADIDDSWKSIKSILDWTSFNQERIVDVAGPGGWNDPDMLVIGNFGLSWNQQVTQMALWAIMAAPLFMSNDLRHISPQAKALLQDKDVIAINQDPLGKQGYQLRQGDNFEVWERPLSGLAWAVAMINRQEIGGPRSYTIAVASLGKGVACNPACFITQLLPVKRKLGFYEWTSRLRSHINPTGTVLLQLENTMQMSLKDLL
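Spleen homogenate 1 ug + cpd (titration) + 4-MU-alpha-D-galactopyranoside 1 mM; 37C 40 min; 50 mM citrate/phosphate pH 5.0, 0.01% Tween-20; stop pH 10; fluorescence 365/440; AC50 via Hill.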
GLA inh pH 4.5: alpha-galactosidase A (human) inhibition, pH 4.5; 230,000 tested, under 10 active; purified enzyme, 4-MU-alpha-Gal fluorescence, pH 4.5; P06280; activity change, negative = inhibition, % at 105 µM; AID 1467;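 also: 0% = full activity with enzyme and -100% = basal without enzyme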
PNC assembly inh: perinucleolar compartment assembly inhibition. PC3M PTB-GFP, PNC prevalence imaging, 16 h; stronger effect = lower value. hit rate 3.1% among 140,000. activity change (PNC), negative = inhibition, % at 10 µM;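 active = readout at or below -70, meaning at least 70% loss of cells showing the perinucleolar compartment, a nuclear body marking cancer cells; inconclusive = readout between -30 and a set limit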;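 also: plate controls were DMSO wells for no effect and camptothecin positive control wells for full effect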
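PC3M cells stably expressing PTB-GFP, 750–1000 cells/well, treated 16 h at 37 °C with compound (23 nl of library stock), in duplicate. After paraformaldehyde fixation and Hoechst stain, imaged at 20x; PNC prevalence scored by image analysis.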
12-hLO inh: 12-hLO (ALOX12) enzyme inhibition | P18054 | purified 12-hLO, xylenol orange hydroperoxide absorbance | Potency, µM (series often up to 57.1 µM), inactives show at the highest dose activity change, negative = inhibition, most hits filed as inhibitors | hit rate 0.12% among 150,000; also: potency is read from the fitted curve at half-maximal effect; nearly all actives have a fitted effect of over 55% in size
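150 nM 12hLO, 25 mM Hepes pH 7.0 + 0.01% Triton X-100; cpd preinc 15 min RT; 40 uM arachidonic acid, 30 min RT; Fe-XO 30 min; A573/A405 ratio as read-out.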
* marks the source's active call; other numbers are inactive results; ? = inconclusive; · = not tested or not shown; [ ] = dose if it differs, or a comment. Unless noted, calls follow the shape of the dose curve; as a rule, active = well fitted curve in the direction sought with a large enough effect; inconclusive = small, poorly fitted or top-dose-only effect, or another doubt; inactive = no such curve, though single readings can be large; an effect the other way counts as inactive or inconclusive. Unless noted, % is scaled to controls: 0 for no effect and ±100 for the full control effect.

SMILES	ALDH1A1 inh	HPGD inh	GLA spleen mod	GLA inh pH 4.5	PNC assembly inh	12-hLO inh
CCOc1cc(/C=C2\C(=O)ON=C2C)ccc1OCc1ccccc1	3.5µM*	7.1µM*	4%	6	42	9%
Cc1ccc(-c2cc(NC(=O)CSc3n[nH]c(N)n3)n(-c3ccccc3)n2)cc1	-5%	-11%	0%	-1	7	2%
c1coc(CSc2ncnc3c2oc2ccccc23)c1	·	·	7%	-4	·	·
CC(C)c1ccc(/C=C/C(=O)NCc2ccc(S(N)(=O)=O)cc2)cc1	28µM*	·	-2%	5	·	·
O=C(NCc1ccccn1)C1COc2ccccc2O1 (configuration not stated)	3%	14µM*	4%	-1	10	6%
COC(=O)c1ccc(NC(=O)c2cccc(OC)c2)cc1	?	28µM*	-7%	0	9	-24%
COC(=O)c1c(NC(=O)c2ccco2)sc(C)c1C	?	-28%	7%	5	-81*	-5%
COc1ccc(C)cc1NC(=O)c1ccc([N+](=O)[O-])cc1[N+](=O)[O-]	11%	·	-7%	7	·	·
Cc1cc(C=NCCCO)c(C)n1-c1cc(Cl)ccc1Cl	3.5µM*	·	4%	2	·	·
Cn1c(=Nc2ccccc2)sc2ccccc21	-4%	-29%	23%	8	3	3%
O=C(COC(=O)C1CCN(S(=O)(=O)c2cccs2)CC1)c1ccccc1	0%	·	-6%	1	·	·
CC(C)(C)NC(=O)c1ccc2nsnc2c1	4%	-18%	5%	-6	-110*	-2%
Cc1cc(C)nc(SCC(=O)NN)n1	10µM*	·	-3%	3	·	·
Nc1nc(N)nc(CC(=O)O)n1	0%[13.5 µM]	-13%	·	·	·	0%[11.4 µM]
N#Cc1c(Sc2ncc(C(F)(F)F)cc2Cl)nsc1C/C=N\OCc1ccccc1Br	10µM*	-25%	-3%	1	-1	-13%
c1cc(-c2nnc3n2CCCCC3)ccn1	12%	-6%	-8%	3	-18	-2%
[2H]c1c([2H])c([2H])c(-c2nc(N3CCCCCC3)sc2C(=O)c2ccccc2)c([2H])c1[2H]	?	-23%	5%	3	80	3%
COc1ccc(NC(=O)CN(C)Cc2c(F)cccc2Cl)cc1S(=O)(=O)N1CCCCC1	28µM*	·	4%	-19	·	·
Cc1ccc2c(nc3s/c(=C/c4cccs4)c(=O)n32)c1C	14µM*	28µM*	5%	5	7	-3%
Cc1cc2cc(CNC(=O)CCC(=O)O)ccc2[nH]1	28µM*	-9%	6%	8	?	0%
CCN(C(=O)Cn1c(=O)n2nc(CCn3nc(C)cc3C)nc2c2ccccc21)c1cccc(C)c1	?	-4%	8%	-5	0	-1%
CC(C)CN1CCC(CNC(=O)CCc2nnc(Cc3c[nH]c4ccccc34)o2)CC1	-3%	·	2%	-1	·	·
Cc1ccc(NC(=S)NC(=O)c2ccc(F)cc2)cc1S(=O)(=O)Nc1ccccc1Cl	13µM*	-10%	5%	2	0	?
COc1cc([N+](=O)[O-])ccc1NC(=O)CSc1n[nH]c(C(C)C)n1	-15%	·	-2%	3	·	·
COC(=O)c1ccc(CSc2cc(C)c3cc(C)cc(C)c3n2)o1	13µM*	·	?	5	·	·
SMILES	ALDH1A1 inh	HPGD inh	GLA spleen mod	GLA inh pH 4.5	PNC assembly inh	12-hLO inh
O=C(NC(=S)Nc1ccc(N2CCOCC2)cc1)c1ccccc1	?	·	5%	-11	·	·
Cc1onc(-c2c(Cl)cccc2Cl)c1C(=O)NNc1ccccc1	22µM*	·	-8%	-1	·	·
O=C(CCl)Nc1nc(-c2ccco2)c(-c2ccco2)s1	0.4µM*	?	6%	2	-6	-6%
Cn1ccc(-c2ccccc2)n1	5%	·	-1%	3	·	·
COc1ccc(C(=O)Nc2ccccc2)cc1[N+](=O)[O-]	20µM*	-7%	2%	·	·	4%
Nc1ccc(C(=O)c2ccccc2C(=O)O)cc1Cl	17%	-3%	4%	2	-107*	-3%
COc1c(C)cc(C(=O)C2CCCN(C(=O)c3cccc(-n4cccn4)c3)C2)cc1C (configuration not stated)	?	·	11%	-14	·	·
Cc1ccc(C(=O)Nc2ccc3c(c2)CCC3)o1	18µM*	22µM*	2%	-3	25	-8%
O=[N+]([O-])c1ccccc1OCCOc1ccccc1[N+](=O)[O-]	·	·	5%	1	·	·
Cn1c(=O)c2c(nc(CN3CCC(C(N)=O)CC3)n2CCc2ccccc2)n(C)c1=O	4.5µM*	-5%	8%	-11	26	-3%
Cc1cc(-c2nn(-c3ccccc3F)cc2CNCCc2cnc[nH]2)c(C)s1	14µM*	·	-4%	-6	·	·
CC1(CC(=O)N/N=C/c2cc([N+](=O)[O-])c(O)cc2O)OCCO1	?	·	-8%	-10	·	·
CC1=C(C(=O)Nc2ccccn2)C(c2ccc(Cl)cc2Cl)NC(=S)N1 (configuration not stated)	2.5µM*	·	2%	-10	·	·
COc1cccc(OCCn2cc(C(=O)c3ccco3)c3ccccc32)c1	22µM*	?	-5%	-11	33	-5%
O=C1CC(NCC2CCCO2)C(=O)N1c1ccc(Cl)cc1 (configuration not stated)	?	·	0%	3	·	·
Cc1ccc(OCC(=O)NCC(=O)n2nc(C)cc2C)cc1	3%	-2%	5%	3	-3	-3%
O=C(NCCN1CCCCC1)c1ccc(I)cc1	2%	-3%	-6%	2	·	-4%
O=C(/C(=C/O)N=Nc1ccccc1)c1ccco1	14µM*	·	-20%	-12	·	·
O=C(Nc1cccnc1)c1ccccc1Oc1ccccc1	18µM*	-15%	2%	-7	-11	2%
O=[N+]([O-])c1ccc(Nc2nc(NCCO)nc(N3CCCC3)n2)cc1	1.6µM*	·	-9%	-9	·	·
